The campaign covered roughly 93,000 compounds. About 65 (0.07%) were called active.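 How the source made its calls: active means 10 µM primary screen giving 50% or more activity, confirmed by 40% or more on retest at that dose; inactive means the rest.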 The full list was thinned out, with actives kept by preference.
Target: Integrin beta-2 (Homo sapiens) + Integrin alpha-M (Homo sapiens) (UniProt P05107+P11215)
Assay: enhancers of CD11b/CD18 adhesion to fibrinogen, primary screen, K562 cells, luminescence (AID 1499)
Settings: ATPlite luminescence, at 10 µM, stronger effect = higher value

Sequence of Integrin beta-2 (Homo sapiens) + Integrin alpha-M (Homo sapiens) (P05107 whole entry, looked up, other chains not shown): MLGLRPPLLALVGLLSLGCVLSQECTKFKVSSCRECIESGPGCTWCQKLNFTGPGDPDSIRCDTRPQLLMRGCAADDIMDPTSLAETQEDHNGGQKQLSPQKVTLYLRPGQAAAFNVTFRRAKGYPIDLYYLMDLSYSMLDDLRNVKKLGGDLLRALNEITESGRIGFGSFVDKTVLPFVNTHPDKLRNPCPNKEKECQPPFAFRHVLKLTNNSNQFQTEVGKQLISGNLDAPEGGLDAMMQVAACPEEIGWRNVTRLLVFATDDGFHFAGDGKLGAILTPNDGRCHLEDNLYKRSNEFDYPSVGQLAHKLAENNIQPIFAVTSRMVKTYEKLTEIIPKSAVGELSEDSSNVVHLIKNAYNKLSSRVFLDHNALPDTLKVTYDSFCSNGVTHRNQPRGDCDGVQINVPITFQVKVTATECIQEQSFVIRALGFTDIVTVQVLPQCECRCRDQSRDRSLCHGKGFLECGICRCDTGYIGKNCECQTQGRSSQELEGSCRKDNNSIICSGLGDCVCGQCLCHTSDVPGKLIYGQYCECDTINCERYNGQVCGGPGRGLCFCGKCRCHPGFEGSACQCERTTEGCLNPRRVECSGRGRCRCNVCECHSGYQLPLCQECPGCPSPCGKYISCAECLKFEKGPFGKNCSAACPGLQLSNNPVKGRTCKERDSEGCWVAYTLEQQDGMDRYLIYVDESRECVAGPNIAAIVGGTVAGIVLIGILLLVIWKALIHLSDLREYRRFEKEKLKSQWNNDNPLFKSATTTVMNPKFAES

activation, inactive:
CCOC(=O)c1oc2c(CN3CCN(C)CC3)c(O)ccc2c(=O)c1-c1ccc(Br)cc1 2%
CCN(CC)c1ccc([N+](=O)[O-])cc1C(=O)O -7%
Cc1ccc(-c2nc(C)sc2CC(=O)OCC(=O)Nc2c(F)cccc2F)cc1 -4%
O=C(/C=C/c1ccccc1)Nc1nnc(SCC(=O)c2ccc3ccccc3c2)s1 59.6%
CCCC/C(C)=N/NC(=O)NC1CCCCC1 -0.9%
Cc1cc(C)c(NC(=S)N2CCCC2C(=O)O)c(C)c1 (stereo unspecified) -3.4%
O=C(Nc1ccccc1F)c1ccccc1-c1ccccc1 0.5%
Cc1c(C(=O)Nc2cccc(-c3nnc4n3CCCCC4)c2)oc2ccccc12 0.4%
CSCC[C@H](NC(=O)OC(C)(C)C)C(=O)N/N=C/c1cc2ccc(C)cc2nc1Cl 1.8%
Cc1ccc(-n2c(C)cc(C(=O)CSc3nnc4ccccn34)c2C)cc1 -2.4%
CCCn1c(C)cc(/C=C(\C#N)C(=O)OCC(=O)Nc2cc(OC)c(OC)c(OC)c2)c1C 3%
Cc1ccc(O)c(CCc2ccccc2)n1 -3.8%
COc1ccc(OC)c(/C=C/C(=O)OCC(=O)Nc2ccc3c(c2)OCCO3)c1 -3.7%
O=C(COC(=O)Cn1cnc2ccccc21)Nc1cccc2c1C(=O)c1ccccc1C2=O 7.9%
CCOC(=O)c1cnc2ccc(F)cc2c1Nc1ccc2c(c1)OCCO2 4.3%
Cc1sc2ncnc(Sc3nc4ccccc4s3)c2c1C 12.1%
O=C(Nc1ccccc1)/C(=C/c1ccc([N+](=O)[O-])cc1)NC(=O)c1ccccc1 29.4%
COc1ccc(NS(=O)(=O)c2ccc(NC(=S)NC(=O)/C=C/c3ccc(C)cc3)cc2)nn1 3.8%
CCCCC(O)(CCCC)C(=O)NN(C(=O)CCl)c1ccccc1 3.4%
COc1ccc(NS(=O)(=O)c2ccc(NC(=O)c3ccc(N(C)S(C)(=O)=O)cc3)cc2)cc1 -3.8%
O=C(NCC1CCCO1)/C(=C/c1ccc(Cl)cc1)NC(=O)c1ccccc1 (stereo unspecified) 0.2%
CSCCC(NC(=O)c1cc([N+](=O)[O-])cc([N+](=O)[O-])c1)c1nc2ccccc2[nH]1 (stereo unspecified) 22%
COc1ccc(NC(=O)c2ccc(C#CC(C)(C)O)cc2)cc1 2.8%
CCOC(=O)NC(=O)CSc1nnc(SCCC(=O)O)s1 -3.3%
Cc1ccc2[nH]cc(CCNC(=O)c3ccc([N+](=O)[O-])cc3)c2c1 -1.3%
CCOCCCNC(=O)C(=O)NCCCOCC -2.3%
O=C(Cn1nnc(-c2ccccc2)n1)NCc1ccc2c(c1)OCO2 -1.1%
CC(C)[C@H](NC(=O)c1ccc(F)cc1)C(=O)OCC(=O)NC(=O)c1cccn1C 25.8%
CN(Cc1ccccc1)C(=O)COC(=O)c1ccccc1Nc1ccccc1 -2.4%
Cc1ccc(NC(=O)CC2C(=O)N(Cc3ccccc3)C(=S)N2NC(=O)c2cccc(F)c2)c(C)c1 (stereo unspecified) 2.6%
O=C(Cc1ccc(-c2ccccc2)cc1)NC(c1ccccc1)c1ccccc1 0.5%
CN(C)CCCO/N=C(\c1ccccc1)c1ccncc1 3.7%
O=C(Nc1ccccc1Cl)c1ccccc1S(=O)(=O)c1ccccc1[N+](=O)[O-] 1%
Cc1cccc(CC(=O)N2CCN=C2SCc2ccc([N+](=O)[O-])cc2)c1 5.7%
CC(=O)N1CCN(CC(=O)Nc2ccc(SC(F)F)cc2)CC1 2.9%
CCCc1c(C)nc2c(Br)cccc2c1Cl 2.4%
CCc1nnc(NC(=O)C2CC(=O)N(c3ccc4c(c3)OCCO4)C2)s1 (stereo unspecified) 5%
COc1cc(C(=O)NCc2nnc(SCC(=O)Nc3nc4ccc(C)cc4s3)o2)cc(OC)c1OC 10.4%
CC(NC(=O)CSc1nc2c(cc1C#N)CN(C)CC2)c1ccccc1 (stereo unspecified) -1.5%
COc1ccc(-c2csc(NC(=O)COC(=O)Cc3ccc(Cl)cc3Cl)n2)cc1 -1.1%
COc1ccc([N+](=O)[O-])cc1NC(=O)C(C)OC(=O)C1c2ccccc2Oc2ccccc21 (stereo unspecified) -2.2%
O=C(NC(=S)Nc1ccc(NC(=O)c2cccs2)cc1)c1ccc([N+](=O)[O-])cc1 55.8%
OC(COCC1COc2ccccc2O1)CN1CCN(c2ccc(F)cc2)CC1 (stereo unspecified) 4.1%
COc1cccc(N(C(=O)C2COc3ccccc3O2)C(C(=O)NC2CCCCC2)c2ccc(O)cc2)c1 (stereo unspecified) -0.8%
Cc1ccc(S(=O)(=O)Nc2nc(C)cc(N/N=C/c3ccc(O)cc3)n2)cc1 13.5%
CN(C)CCCNC(=S)NCc1ccc(Cl)cc1 2.8%
O=C(COC(=O)Cn1cnc2ccccc2c1=O)NCC12CC3CC(CC(C3)C1)C2 5.2%
COc1ccc(/C(N)=N/OC(=O)Cc2ccccc2)cc1 -3.3%
CCOC(=O)c1c(NC(=O)C2CCN(S(=O)(=O)c3ccc(Cl)cc3)CC2)sc2c1CCCC2 15.1%
Cc1ccc(C)c(NC(=S)NCC(c2cccnc2)N2CCOCC2)c1 (stereo unspecified) 5%
O=C(COC(=O)c1ccc(Cl)nc1)NCc1ccc2c(c1)OCO2 4%
CC(=O)c1ccc(NC(=O)Nc2ccc([N+](=O)[O-])cc2C)cc1 -2.3%
O=C(N/N=C/c1cccc([N+](=O)[O-])c1)C1CC(=O)N(c2ccc(Br)cc2)C1 (stereo unspecified) -1.9%
CCOc1ccc(/C=N/OCC(=O)NCc2cccs2)cc1 -0.5%
Cc1c(Cl)cccc1NC(=O)CC1SC(=NCC2CCCO2)NC1=O (stereo unspecified) 2.9%
CCOc1ccc(NC(=O)COc2ccc(C(=O)NC3CCCc4ccccc43)cc2OC)cc1 (stereo unspecified) 37%
